Test [1] can be described thus: Quantitative High-Throughput drug screen in 47 multiple myeloma cell lines against the NCATS MIPE library collection: KHM11_PLB cell viability assay (AID 1918962). Further: nearly all actives have a fitted effect of over 35% in size. In short, it runs like this:
(§1)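 Myeloma cell lines, 500 cells per well, exposed to MIPE 4.0 library compounds for 48 h at 37C, 5% CO2. Viability from ATP by CellTiter-Glo luminescence; normalised to DMSO (100%) and media-only (0%) wells.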

Test [2] can be described thus: Quantitative High-Throughput drug screen in 47 multiple myeloma cell lines against the NCATS MIPE library collection: JIM1_ECACC cell viability assay (AID 1918964). In short, it runs like this: (§2)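 Steps: seed 500 cells per well; pin-transfer MIPE 4.0 library; incubate 48 h at 37C, 5% CO2, humidified; add CellTiter-Glo, 5 min room temperature; read luminescence.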
The nature of test [3]: Quantitative High-Throughput drug screen in 47 multiple myeloma cell lines against the NCATS MIPE library collection: INA6_PLB cell viability assay (AID 1918965; further: nearly all actives have a fitted effect of over 55% in size). The gist of the method: as §1
Test [4] can be described thus: Quantitative High-Throughput drug screen in 47 multiple myeloma cell lines against the NCATS MIPE library collection: H1112_PLB cell viability assay (AID 1918967; further: nearly all actives have a fitted effect of over 30% in size). In short, it runs like this:
as §2

Test [5] is described as follows: Quantitative High-Throughput drug screen in 47 multiple myeloma cell lines against the NCATS MIPE library collection: Karpas25_ECACC cell viability assay (AID 1918968; further: nearly all actives have a fitted effect of over 35% in size). In short, it runs like this: as §2
Test [6] in a line: Quantitative High-Throughput drug screen in 47 multiple myeloma cell lines against the NCATS MIPE library collection: KMS27_JCRB cell viability assay (AID 1918970). Further: nearly all actives have a fitted effect of over 30% in size. Conditions: KMS27 myeloma cells, CellTiter-Glo ATP viability, 48 h; viability (% of DMSO): at 45.8 µM (top of the series). The gist of the method: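 ATP-based viability (CellTiter-Glo luminescence) is measured in cells treated 48 h with approved and investigational drugs at 37 °C. Controls are DMSO-only wells for full viability and media-only wells for none.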

Test [7] in a line: Quantitative High-Throughput drug screen in 47 multiple myeloma cell lines against the NCATS MIPE library collection: KMS12BM_JCRB cell viability assay (AID 1918971). Further: nearly all actives have a fitted effect of over 35% in size. In short, it runs like this:
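CellTiter-Glo luminescence (ATP) after 48 h compound exposure, 37C/5% CO2; 500 cells/well; MIPE 4.0 approved/investigational drugs pinned in; DMSO = 100%, media only = 0% viability.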

Test [8] is described as follows: Quantitative High-Throughput drug screen in 47 multiple myeloma cell lines against the NCATS MIPE library collection: KMS12PE_JCRB cell viability assay (AID 1918972). Further: nearly all actives have a fitted effect of over 30% in size. The gist of the method:
as §1

Test [9] is described as follows: Quantitative High-Throughput drug screen in 47 multiple myeloma cell lines against the NCATS MIPE library collection: JJN3_DSMZ cell viability assay (AID 1918966; further: nearly all actives have a fitted effect of over 50% in size). In short, it runs like this:
as §2

The nature of test [10]: Quantitative High-Throughput drug screen in 47 multiple myeloma cell lines against the NCATS MIPE library collection: JIM3_ECACC cell viability assay (AID 1918963; further: nearly all actives have a fitted effect of over 35% in size). In short, it runs like this: as §1

Records with an inconclusive call do not appear. Active and inactive are the calls of the source. The call rests on the fitted dose curve; in most records, active means well fitted curve in the direction sought with a large enough effect; inconclusive means small, poorly fitted or top-dose-only effect, or another doubt; inactive means no such curve, though single readings can be large; an effect the other way counts as inactive or inconclusive.
Potency means the concentration at half of the fitted maximal effect.

Turning to `CN(C)c1nc(Cc2ccc(NC(=O)c3ccc(C(F)(F)F)cc3)cc2)nc(N(C)C)c1CC(=O)O`, the Potency entry in test [1], in test [2], in [3], in test [4], in test [6] and in test [7] was “inactive” each time. In addition, the Potency result in test [8] is “inactive”. Besides, the Potency in test [5] was 10.5 µM (active).
Regarding `Cc1cnc(CNC(=O)c2c(=O)c3ccc(N4CCCN(C)CC4)nc3n3c2sc2ccccc23)cn1`, the Potency result in test [1], in test [5] and in test [6] was “inactive” throughout. For the same compound, the Potency in [3] was 2.57 µM (active); in [7], 0.323 µM (active).
In the case of `C=C1[C@H](n2cnc3c(=O)[nH]c(N)nc32)C[C@H](O)[C@H]1CO`, the Potency in test [1] was 4.69 µM (active); in [3], 11.8 µM (active); in test [4] it was 11.8 µM (active); in test [5] it was 2.96 µM (active); in test [6], 5.9 µM (active); in [7], 0.418 µM (active). The Potency in test [8] was 0.296 µM (active). For the same compound, in test [9], the Potency entry is “inactive”.
In the case of `OC[C@H]1O[C@@H](Oc2ccc(O)cc2)[C@H](O)[C@@H](O)[C@H]1O`, the Potency result in test [1] and in test [5] was “inactive” in each case. Further, the Potency in test [10] was 10.5 µM (active).
With `CCC(=O)NCC[C@@H]1CCc2ccc3c(c21)CCO3`, the Potency in test [1], in test [10] and in [5] was 13.2 µM (active) each time. The Potency result in test [6], in [7] and in test [8] was “inactive” each time.
With `O=C(O)CCNc1cc(N2CCc3ccccc3CC2)nc(-c2ccccn2)n1`, the Potency entry in test [1], in [4] and in test [8] was “inactive” throughout. For the same compound, the Potency in [3] is 16.6 µM (active); in test [5], 16.6 µM (active); in [7] it was 0.0372 µM (active).
On to `O=C(CCCN1CCN(c2ccc(F)cc2)CC1)NC1c2ccccc2CSc2ccccc21` (stereo unspecified), for which the Potency in test [1] was 4.18 µM (active); in test [3], 4.69 µM (active); in [4], 7.43 µM (active); in [5], 3.32 µM (active); in test [6], 5.9 µM (active); in test [7], 11.8 µM (active). In addition, the Potency in test [8] is 4.18 µM (active).
In the case of `CCCCC(C=O)NC(=O)C(CC(C)C)NC(=O)OCc1ccccc1` (stereo unspecified), the Potency entry in test [1], in test [4], in test [6] and in test [8] was “inactive” throughout. Also, the Potency in test [3] was 16.6 µM (active); in [7], 20.9 µM (active).
Take `Cc1ccc2c(c1)C(=O)[C@]1(O)CCN(c3ccccc3)C1=N2`: the Potency entry in test [1] and in [2] was “inactive” throughout. Moreover, the Potency in [9] is 11.8 µM (active).
As to `CCC(=O)OCC(=O)[C@@]1(OC(=O)CC)[C@@H](C)C[C@@H]2[C@H]3CCC4=CC(=O)C=C[C@]4(C)[C@@]3(F)[C@@H](O)C[C@@]21C`, the Potency result in [1] and in [4] was “inactive” throughout. In addition, the Potency in [2] was 6.62 µM (active); in test [5], 0.118 µM (active); in [6] it was 4.18 µM (active); in test [8] it was 10.5 µM (active).
As for `CN[C@@H]1CN(c2ccc3c(=O)c(C(=O)O)cn(-c4nccs4)c3n2)C[C@@H]1OC`, the Potency is 14.4 µM (active) in test [1]; 1.44 µM (active) in test [3]; 8.12 µM (active) in test [9]; 12.9 µM (active) in [4]; 5.12 µM (active) in [5]; 0.645 µM (active) in test [7]. Besides, in [8], the Potency result was “inactive”.
`Cc1cc(-c2ncc(CC(=O)Nc3ccc(-c4cnccn4)cn3)cc2C)ccn1`: the Potency in [1] was 14.8 µM (active); in [3], 10.5 µM (active); in test [9], 6.62 µM (active); in test [5] it was 10.5 µM (active); in [7], 6.62 µM (active).
For the compound `C[C@@]1(c2cc(-c3cncnc3)c(F)cc2F)CCSC(N)=N1`, the Potency in [1] was 3.32 µM (active); in test [10] it was 23.5 µM (active). Besides, the Potency entry in [7] was “inactive”.
For the compound `CC1CCN(c2cc(N3CCN(C)CC3)ccc2NC(=O)c2cc(C#N)c[nH]2)CC1`, the Potency entry in [1], in [2], in test [4], in [5], in test [6] and in test [8] was “inactive” each time.
Turning to `CC=C(C(=CC)c1ccc(O)cc1)c1ccc(O)cc1`, the Potency result in test [1] is “inactive”. Besides, the Potency is 16.6 µM (active) in [3], 11.8 µM (active) in test [6], 16.6 µM (active) in test [7] and 16.6 µM (active) in test [8].
In the case of `CN(C)CC[C@H](CSc1ccccc1)Nc1ccc(S(=O)(=O)NC(=O)c2ccc(N3CCN(Cc4ccccc4-c4ccc(Cl)cc4)CC3)cc2)cc1[N+](=O)[O-]`, the Potency in test [1] is 5.26 µM (active); in test [2], 1.48 µM (active); in test [3], 18.7 µM (active); in test [9], 8.33 µM (active); in [4], 0.0743 µM (active); in test [5], 1.48 µM (active). The Potency is 0.0187 µM (active) in test [6], 0.187 µM (active) in test [7] and 0.0235 µM (active) in test [8].
For `Nc1[nH]nc2nnc(-c3c(-c4ccccc4)nn4ccccc34)cc12`, the Potency in [1] was 10.5 µM (active); in [2], 3.32 µM (active); in test [3], 1.05 µM (active); in test [4], 4.18 µM (active); in test [5], 1.66 µM (active); in test [6], 1.87 µM (active). In addition, the Potency in [8] was 2.35 µM (active). Also, the Potency entry in test [7] is “inactive”.
Take `CCCCC(F)(F)[C@@]1(O)CC[C@H]2[C@H](CC(=O)[C@@H]2CCCCCCC(=O)O)O1`: the Potency result in test [1], in [3], in test [4] and in test [8] was “inactive” throughout.
For the compound `Nc1ncnc2c1ncn2[C@@H]1O[C@H](CO)[C@@H](O)[C@@H]1O`, the Potency result in [10] and in test [4] was “inactive” throughout. The Potency in [2] is 7.43 µM (active); in test [3], 3.32 µM (active); in test [5], 5.26 µM (active); in [6] it was 0.418 µM (active); in test [8], 1.66 µM (active).
As to `Cc1csc(-c2nnc(Nc3ccc(Oc4ncccc4-c4ccnc(N)n4)cc3)c3ccccc23)c1`, the Potency was 23.5 µM (active) in test [1], 18.7 µM (active) in test [9] and 20.9 µM (active) in test [8].
Regarding `COC(=O)N1CCN(Cc2cccc(NC(=O)Nc3ccc(C)nc3)c2F)CC1`, the Potency entry in [1], in test [6] and in [8] was “inactive” in each case. The Potency in [7] is 20.9 µM (active).
For the compound `FC(F)(F)c1ccc(C=Cc2nc(COc3ccc(CCCCn4ccnn4)cc3)co2)cc1`, the Potency was 0.332 µM (active) in test [10], 0.0074 µM (active) in [2], 0.0132 µM (active) in test [3] and 0.0526 µM (active) in test [7]. Also, in test [9], the Potency entry is “inactive”. Moreover, the viability (% of DMSO) in test [6] was 74.6% (active).
Regarding `COc1cc(C=CC(=O)O)ccc1O`, the Potency entry in test [1], in [9], in test [6] and in [8] was “inactive” each time.
Regarding `CNC(=O)[C@H](CC1=CN=C2C=CCC=C12)NC(=O)[C@@H](CC(=O)NO)CC(C)C`, the Potency was 26.4 µM (active) in test [10]; 0.0833 µM (active) in test [2]; 33.2 µM (active) in test [3]; 14.8 µM (active) in test [4]; 6.62 µM (active) in [5]; 0.0935 µM (active) in test [6]. Also, the Potency in test [8] was 0.105 µM (active). The Potency entry in test [7] was “inactive”.
With `COc1cc([C@H]2Oc3cc([C@H]4Oc5cc(O)cc(O)c5C(=O)[C@H]4O)ccc3O[C@H]2CO)ccc1O`, the Potency is 16.6 µM (active) in [10], 13.2 µM (active) in test [3], 9.35 µM (active) in test [9] and 10.5 µM (active) in [7]. Besides, the Potency result in test [2], in test [6] and in [8] was “inactive” throughout.
On to `O=C(c1ccc(C=Cc2n[nH]c3ccccc23)cc1)N1CCNCC1`, for which the Potency in test [10] was 2.64 µM (active); in test [2], 3.72 µM (active); in test [3], 3.32 µM (active); in test [9], 18.7 µM (active); in [5] it was 3.72 µM (active); in test [8], 2.35 µM (active).
For the compound `CCN1C[C@H](C)n2c(c(O)c3c(=O)n(Cc4ccc(F)c(Cl)c4)nc(C(=O)NC)c32)C1=O`, the Potency result in test [10], in test [2], in test [3], in test [4], in test [5] and in test [6] was “inactive” each time. The Potency result in test [8] was “inactive”.
For `CCN(CC)CCCCNc1nc2cc(Cl)c(Cl)cc2nc1-c1ccc(-c2cccs2)s1`, the Potency was 8.33 µM (active) in test [10]; 9.35 µM (active) in [2]; 4.69 µM (active) in [3]; 23.5 µM (active) in test [9]; 7.43 µM (active) in test [4]; 8.33 µM (active) in test [5]. For the same compound, the values for the Potency in [6], in test [7] and in [8] were 8.33 µM (active), 16.6 µM (active) and 6.62 µM (active), respectively.
